Compound activity from PubChem BioAssay.
Most compounds without a hit are left out; they make up all but 4.1% or so of the library.
BoNT-A LC inh2: blocks Botulinum neurotoxin A light chain protease; multiplex microsphere protease substrate cleavage, flow cytometry; inhibition, % at 10 µM; 0.17% of 360,000 active; in the data active means inhibition above about 30%; further: plate controls were buffer without enzyme for full effect and enzyme alone for no effect
MazEF act: activators of E. coli MazEF toxin-antitoxin RNase. P0AE70. FAM/BHQ RNA-DNA oligo cleavage fluorescence, 5 h. activation, % at 20 µM. 0.32% of 350,000 active; in the data active means activation above about 50%
BoNT-F LC inh: blocks Botulinum neurotoxin F light chain protease | Multiplex microsphere protease cleavage assay, flow cytometry | inhibition, % at 10 µM | 0.22% of 360,000 active | AID 588497; in the data active means inhibition above about 35%, passing the limit was not always enough; further: plate controls were buffer without enzyme for full effect and enzyme alone for no effect
Autofluor counter: counter-screen for toxin protease inhibitors: compound fluorescence; AID 624483; 3.1% of 360,000 active; compound autofluorescence counterscreen, microsphere flow cytometry; stronger effect = higher value; fluorescence intensity (concentration not given with the values); in the data active means fluorescence intensity above about 16000
DUSP3 inh: inhibitors of human VHR1 phosphatase (DUSP3). P51452. recombinant VHR phosphatase, pNPP absorbance. inhibition, % at 13.3 µM. 0.52% of 290,000 active. AID 1654; in the data active means inhibition above about 50%
Anthrax LF inh2: blocks Bacillus anthracis lethal factor protease; P15917; multiplex microsphere protease cleavage assay, LF; inhibition, % at 10 µM; 0.12% of 360,000 active; AID 588501; in the data active means inhibition above about 30%; further: plate controls were buffer without enzyme for full effect and enzyme alone for no effect
Target sequence (P15917 whole entry, looked up): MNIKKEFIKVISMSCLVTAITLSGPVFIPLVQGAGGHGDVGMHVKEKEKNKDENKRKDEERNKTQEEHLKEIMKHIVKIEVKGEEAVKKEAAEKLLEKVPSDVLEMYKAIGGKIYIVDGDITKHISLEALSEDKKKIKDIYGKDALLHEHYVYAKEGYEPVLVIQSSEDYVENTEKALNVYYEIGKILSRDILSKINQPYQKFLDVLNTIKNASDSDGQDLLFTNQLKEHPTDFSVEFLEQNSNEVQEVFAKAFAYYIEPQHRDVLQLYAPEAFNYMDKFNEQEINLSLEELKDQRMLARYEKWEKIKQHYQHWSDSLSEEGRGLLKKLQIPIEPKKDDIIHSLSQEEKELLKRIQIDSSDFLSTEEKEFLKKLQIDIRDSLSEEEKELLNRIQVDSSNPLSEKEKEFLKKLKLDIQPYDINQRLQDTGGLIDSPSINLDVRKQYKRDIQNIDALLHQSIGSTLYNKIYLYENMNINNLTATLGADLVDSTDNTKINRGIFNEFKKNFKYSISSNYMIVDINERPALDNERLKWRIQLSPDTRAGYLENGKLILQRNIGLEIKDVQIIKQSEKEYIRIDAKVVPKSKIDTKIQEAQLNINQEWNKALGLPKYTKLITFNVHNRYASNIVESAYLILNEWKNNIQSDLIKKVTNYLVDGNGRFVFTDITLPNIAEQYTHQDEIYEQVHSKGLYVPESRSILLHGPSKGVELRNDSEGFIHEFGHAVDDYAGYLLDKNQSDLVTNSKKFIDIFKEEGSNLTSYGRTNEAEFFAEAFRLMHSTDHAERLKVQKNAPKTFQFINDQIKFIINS
BoNT-A LC CP2: blocks botulinum neurotoxin A light chain protease; shares compounds with BoNT-A LC inh2; multiplex microsphere protease cleavage assay, flow cytometry; inhibition, % at 10 µM; 10% of 150 active; AID 602325; in the data active means inhibition above about 24%
LF protease CP2: blocks anthrax lethal factor protease. shares compounds with BoNT-A LC inh2. multiplex microsphere protease cleavage assay. inhibition, % at 10 µM. 7% of 150 active. AID 602327
BoNTF LC inh 2: inhibitors of botulinum neurotoxin F light chain protease; shares compounds with BoNT-A LC inh2; multiplex microsphere protease cleavage assay, flow cytometry; inhibition, % at 10 µM; 7% of 150 active
* hit, by the source's call; / = not tested or not shown. Unless noted, no stated cut-off is given here; in the data, active means inhibition above about 25%; inactive means the rest.

SMILES	BoNT-A LC inh2	MazEF act	BoNT-F LC inh	Autofluor counter	DUSP3 inh	Anthrax LF inh2	BoNT-A LC CP2	LF protease CP2	BoNTF LC inh 2
COc1ccccc1CNc1nc(NCC2CC2)nc2ccsc12	0	/	-2	3914	/	-3	/	/	/
CCc1cccc2c(C(=O)COC(=O)c3ccc(O)cc3)c[nH]c12	-1	-2	-18	8987	0	-2	8	15	37*
COc1ccc(S(=O)(=O)NCc2ccc3c(c2)cc(C)n3C)cc1	79*	-16	-108	1230	42	-94	24*	14	-15
CCCCCCN(C(=O)CCCN1C(=O)NC(c2ccc([N+](=O)[O-])cc2)C(C(=O)OCc2ccccc2)=C1C)C(C)C(=O)NCCCC (stereo not drawn)	0	-1	-2	3505	/	-3	/	/	/
COc1ccc(C(CNC(=O)c2ccc(C)c(S(=O)(=O)N3CCCCC3)c2)N2CCCC2)cc1 (stereo not drawn)	22	7	86*	9963	/	56*	1	-1	5
CCC(=O)NCCn1c(C)cc2ccccc21	26	-9	20	5062	2	33*	34*	2	28*
COc1ccc(C#Cc2ccc(C3=CC(=O)CC(C)(C)C3=O)cc2)cc1	29	1	13	3071	/	30*	16	11	16
C=CCc1ccccc1OCC(O)CN1CCOCC1 (stereo not drawn)	4	-36	16	3221	/	-1	/	/	/
Cn1ccc2c(-c3ccc4c(c3)OCCO4)cc3c(c21)C1CCC3C1 (stereo not drawn)	11	/	-30	3482	/	-14	5	-5	-24
CN(C)CCNC(=O)c1cccc2nc3c(ccc4ccccc43)nc12	44*	2	14	3507	/	42*	18	20	8
CN(CC(=O)NC1CCN(Cc2ccccc2)CC1)S(=O)(=O)c1ccc(Cl)cc1	14	7	74*	4359	/	54*	8	8	21
CCc1cccc2c(C(=O)COC(=O)c3ccccc3)c[nH]c12	1	12	-8	2332	-10	1	8	14	25*
CC(C)(C)NCC(=Cc1ccccc1)C(=O)c1ccccc1	0	6	2	3965	/	-3	/	/	/
COc1ccc(Cc2c(-c3ccc(OC)c(OC)c3)nc3cc(C)c(Br)c(C)n23)c(C)c1	0	/	-7	4775	/	-21	2	-1	4
Cc1cc2ccccc2n1CCNC(=O)Cc1cccc2ccccc12	55*	11	-116	1162	-15	-124	12	10	-5
Cc1cc2ccccc2n1CCNC(=O)COc1ccccc1	84*	-15	-88	1122	-10	-63	77*	50*	-14
Cc1cc(C)nc(NS(=O)(=O)c2ccc(N/C=C\C(=O)c3ccc(Cl)cc3)cc2)n1	2	-9	3	8834	21	-4	/	/	/
CC(C)(C)C(=O)N1CCN(c2nc3ccccc3s2)CC1	1	2	0	4238	3	-1	/	/	/
Cc1ccc2c(cnn2C(=O)CCCC(=O)NC(C)c2ccccc2)c1 (stereo not drawn)	-1	-7	-7	5407	33	-3	/	/	/
Cc1cc2cc(CNC(=O)c3ccc(C)c([N+](=O)[O-])c3)ccc2[nH]1	65*	6	-89	3000	0	-69	4	3	8
Cc1cc2cc(CNS(=O)(=O)c3ccccc3)ccc2n1C	83*	-14	-103	1735	27	-64	23	14	-26
CC(C)OC(=O)C(C#N)c1nc2ccccc2nc1N1CCCC1 (stereo not drawn)	6	1	-1	3598	0	-2	/	/	/
COC(=O)c1ccc(OC(=O)c2ccccc2F)cc1	/	/	/	/	-5	/	/	/	/
Cn1cccc1C(=O)NNC(=O)COc1ccccc1F	0	10	3	6597	-2	-1	/	/	/
CCOc1ccc(NC(=O)CN(C)C(=O)c2ccc3c(c2)S(=O)(=O)N=C2CCCCCN23)cc1OCC	94*	7	87*	5175	/	110*	2	0	1
CCN(CC)S(=O)(=O)c1cccc(NC(=O)COC(=O)c2cncc(Br)c2)c1	23	1	10	4126	/	39*	16	18	14
Cn1ccc2c(-c3ccc(F)cc3)cc3c(c21)C1CCC3C1 (stereo not drawn)	6	/	-12	5633	/	5	4	1	-2
Cc1cc2ccccc2n1CCNC(=O)c1ccc(Br)o1	66*	-29	-145	1384	3	-117	21	22	-3
